# Reference: the supplement of paper PMC10849652
# Of roughly 8,800 targets only a part is listed; those with a hit were picked by preference. About 0.5% of all pairs of compound and target were hits. Unmarked numbers belong to inactive results.
# Experiments:
# Test in all cases: log2 fold change, soluble protein after heating vs DMSO (PISA); higher = thermal stabilisation; K562 lysate, 10 uM; active = over 0.2 and 3.5 SD of the protein, either way, in both replicates (recomputed)
# alvocidib = compound: CN1CC[C@H](c2c(O)cc(O)c3c(=O)cc(-c4ccccc4Cl)oc23)[C@H](O)C1 [alvocidib]
# In short: (§1)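 K562 pellets were dounce-homogenised in PBS pH 7.4 containing 1 mM MgCl2, and the crude extract, at 1 mg/mL protein, was exposed to 10 μM compound for 30 min. Aliquots were heated for 3 min across 48°C-58°C, pooled, brought to 0.5% NP-40 at 4°C and spun at 21,000xg for 90 min, with the supernatant taken as soluble protein. TMTpro 16plex LC-MS/MS with equalised channel sums quantified that protein. Values are log-two fold changes in thermal stability relative to solvent controls, taken from duplicates.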
# Tubastatin A = compound: CN1CCc2c(c3ccccc3n2Cc2ccc(C(=O)NO)cc2)C1 [Tubastatin A]
# In short: as §1
# [1] = compound: CNC(=O)C1=CC=CC=C1NC2=NC(=NC=C2Cl)NC3=C(C=C(C=C3)N4CCOCC4)OC
# In short: as §1
# defactinib = compound: CNC(=O)c1ccc(Nc2ncc(C(F)(F)F)c(NCc3nccnc3N(C)S(C)(=O)=O)n2)cc1 [defactinib]
# In short: as §1
# [2] = compound: CNc1nc(-c2ccc3c(N)n[nH]c3c2)cc(N2C[C@@H](C(=O)NC3CCCCC3)CC[C@H]2C)n1
# In short: as §1
# encorafenib = compound: COC(=O)N[C@@H](C)CNc1nccc(-c2cn(C(C)C)nc2-c2cc(Cl)cc(NS(C)(=O)=O)c2F)n1 [encorafenib]
# In short: as §1
# [3] = compound: COC(=O)[C@H](CCSC)NC(=O)C1=C(C=C(C=C1)NC[C@H](CS)N)C2=CC=CC=C2
# In short: as §1
# alisertib = compound: COc1cc(Nc2ncc3c(n2)-c2ccc(Cl)cc2C(c2c(F)cccc2OC)=NC3)ccc1C(=O)O [alisertib]
# In short: as §1
# [4] = compound: COc1cc2nc(-c3cc(F)ccc3O)nc(N[C@@H]3CNC[C@H]3C(C)(C)O)c2cc1OC
# In short: as §1
# gefitinib = compound: COc1cc2ncnc(Nc3ccc(F)c(Cl)c3)c2cc1OCCCN1CCOCC1 [gefitinib]
# In short: as §1
# UniProt Q99417, sequence (Q99417 whole entry, looked up): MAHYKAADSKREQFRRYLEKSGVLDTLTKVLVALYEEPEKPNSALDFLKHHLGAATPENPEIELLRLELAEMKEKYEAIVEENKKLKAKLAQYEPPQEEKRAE
# UniProt Q96I59, sequence (Q96I59 whole entry, looked up): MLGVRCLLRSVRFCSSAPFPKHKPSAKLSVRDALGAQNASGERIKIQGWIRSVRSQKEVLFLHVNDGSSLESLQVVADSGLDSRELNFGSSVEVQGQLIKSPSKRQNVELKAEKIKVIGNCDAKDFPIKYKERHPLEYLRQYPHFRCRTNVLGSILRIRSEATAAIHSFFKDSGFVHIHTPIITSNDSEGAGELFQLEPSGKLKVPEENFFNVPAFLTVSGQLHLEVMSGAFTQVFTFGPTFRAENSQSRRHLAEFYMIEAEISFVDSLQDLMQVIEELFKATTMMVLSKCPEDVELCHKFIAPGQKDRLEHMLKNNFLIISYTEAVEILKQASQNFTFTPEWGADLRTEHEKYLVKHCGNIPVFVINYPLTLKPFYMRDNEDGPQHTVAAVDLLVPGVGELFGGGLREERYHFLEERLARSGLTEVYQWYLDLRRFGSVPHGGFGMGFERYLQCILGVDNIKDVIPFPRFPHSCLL
# UniProt Q9Y5A7, sequence (Q9Y5A7 whole entry, looked up): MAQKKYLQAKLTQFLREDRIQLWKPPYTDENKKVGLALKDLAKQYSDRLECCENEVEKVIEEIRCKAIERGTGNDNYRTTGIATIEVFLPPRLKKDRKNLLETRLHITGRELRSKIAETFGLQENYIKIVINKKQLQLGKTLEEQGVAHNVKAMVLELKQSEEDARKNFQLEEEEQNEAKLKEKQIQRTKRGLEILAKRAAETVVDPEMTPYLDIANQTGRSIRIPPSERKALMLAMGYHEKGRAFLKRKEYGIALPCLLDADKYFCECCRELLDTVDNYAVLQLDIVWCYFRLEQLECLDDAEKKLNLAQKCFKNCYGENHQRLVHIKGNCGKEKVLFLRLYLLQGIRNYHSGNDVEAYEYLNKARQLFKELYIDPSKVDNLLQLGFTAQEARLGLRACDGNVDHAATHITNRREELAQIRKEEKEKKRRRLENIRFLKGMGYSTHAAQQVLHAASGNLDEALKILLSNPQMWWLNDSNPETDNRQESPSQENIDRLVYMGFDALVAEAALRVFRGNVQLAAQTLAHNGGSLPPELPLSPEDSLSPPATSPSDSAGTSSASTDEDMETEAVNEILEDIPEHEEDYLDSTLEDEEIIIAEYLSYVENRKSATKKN
# UniProt O00221, sequence (O00221 whole entry, looked up): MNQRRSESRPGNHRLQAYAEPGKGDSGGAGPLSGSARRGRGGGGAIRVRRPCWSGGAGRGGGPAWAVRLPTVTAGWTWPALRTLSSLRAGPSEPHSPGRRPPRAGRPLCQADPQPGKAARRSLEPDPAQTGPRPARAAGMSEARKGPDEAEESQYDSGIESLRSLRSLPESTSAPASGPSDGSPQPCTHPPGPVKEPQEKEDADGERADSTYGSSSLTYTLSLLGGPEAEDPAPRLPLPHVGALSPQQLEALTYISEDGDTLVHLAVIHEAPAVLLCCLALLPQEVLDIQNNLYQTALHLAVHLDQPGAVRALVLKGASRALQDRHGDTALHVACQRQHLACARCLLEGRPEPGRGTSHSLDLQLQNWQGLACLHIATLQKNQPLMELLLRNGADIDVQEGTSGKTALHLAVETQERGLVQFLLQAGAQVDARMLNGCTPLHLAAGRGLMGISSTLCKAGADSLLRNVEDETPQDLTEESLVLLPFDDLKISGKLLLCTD
# UniProt O43913, sequence (O43913 whole entry, looked up): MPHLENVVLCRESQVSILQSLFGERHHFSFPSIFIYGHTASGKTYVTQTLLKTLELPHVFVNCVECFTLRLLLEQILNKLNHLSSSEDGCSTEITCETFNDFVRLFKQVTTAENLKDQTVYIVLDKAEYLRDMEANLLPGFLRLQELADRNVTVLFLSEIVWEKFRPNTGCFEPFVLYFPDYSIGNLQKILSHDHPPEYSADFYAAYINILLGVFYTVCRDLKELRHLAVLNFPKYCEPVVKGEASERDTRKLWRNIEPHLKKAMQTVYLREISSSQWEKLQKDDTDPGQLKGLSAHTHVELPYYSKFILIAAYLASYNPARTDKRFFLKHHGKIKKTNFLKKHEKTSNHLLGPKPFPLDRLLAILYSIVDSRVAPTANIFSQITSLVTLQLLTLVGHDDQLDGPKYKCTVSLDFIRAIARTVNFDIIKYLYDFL
# UniProt Q9Y314, sequence (Q9Y314 whole entry, looked up): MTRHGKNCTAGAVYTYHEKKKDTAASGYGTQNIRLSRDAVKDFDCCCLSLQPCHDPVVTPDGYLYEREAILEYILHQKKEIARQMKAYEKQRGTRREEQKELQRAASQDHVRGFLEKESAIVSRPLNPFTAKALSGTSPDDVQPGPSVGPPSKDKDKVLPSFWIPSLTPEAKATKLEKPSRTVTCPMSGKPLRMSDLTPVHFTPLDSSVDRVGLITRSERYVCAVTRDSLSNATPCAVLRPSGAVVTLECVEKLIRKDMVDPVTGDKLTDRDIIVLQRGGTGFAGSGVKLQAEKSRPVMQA
# UniProt P18440, sequence (P18440 whole entry, looked up): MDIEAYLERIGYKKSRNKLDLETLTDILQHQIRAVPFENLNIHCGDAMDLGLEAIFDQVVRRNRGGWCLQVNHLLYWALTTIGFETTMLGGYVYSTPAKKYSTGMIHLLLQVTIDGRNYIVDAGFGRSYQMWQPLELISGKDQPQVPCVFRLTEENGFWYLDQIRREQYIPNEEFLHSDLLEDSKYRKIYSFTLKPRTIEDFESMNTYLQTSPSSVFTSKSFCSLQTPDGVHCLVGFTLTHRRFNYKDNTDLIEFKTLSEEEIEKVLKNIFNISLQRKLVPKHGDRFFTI
# UniProt P42695, sequence (P42695 whole entry, looked up): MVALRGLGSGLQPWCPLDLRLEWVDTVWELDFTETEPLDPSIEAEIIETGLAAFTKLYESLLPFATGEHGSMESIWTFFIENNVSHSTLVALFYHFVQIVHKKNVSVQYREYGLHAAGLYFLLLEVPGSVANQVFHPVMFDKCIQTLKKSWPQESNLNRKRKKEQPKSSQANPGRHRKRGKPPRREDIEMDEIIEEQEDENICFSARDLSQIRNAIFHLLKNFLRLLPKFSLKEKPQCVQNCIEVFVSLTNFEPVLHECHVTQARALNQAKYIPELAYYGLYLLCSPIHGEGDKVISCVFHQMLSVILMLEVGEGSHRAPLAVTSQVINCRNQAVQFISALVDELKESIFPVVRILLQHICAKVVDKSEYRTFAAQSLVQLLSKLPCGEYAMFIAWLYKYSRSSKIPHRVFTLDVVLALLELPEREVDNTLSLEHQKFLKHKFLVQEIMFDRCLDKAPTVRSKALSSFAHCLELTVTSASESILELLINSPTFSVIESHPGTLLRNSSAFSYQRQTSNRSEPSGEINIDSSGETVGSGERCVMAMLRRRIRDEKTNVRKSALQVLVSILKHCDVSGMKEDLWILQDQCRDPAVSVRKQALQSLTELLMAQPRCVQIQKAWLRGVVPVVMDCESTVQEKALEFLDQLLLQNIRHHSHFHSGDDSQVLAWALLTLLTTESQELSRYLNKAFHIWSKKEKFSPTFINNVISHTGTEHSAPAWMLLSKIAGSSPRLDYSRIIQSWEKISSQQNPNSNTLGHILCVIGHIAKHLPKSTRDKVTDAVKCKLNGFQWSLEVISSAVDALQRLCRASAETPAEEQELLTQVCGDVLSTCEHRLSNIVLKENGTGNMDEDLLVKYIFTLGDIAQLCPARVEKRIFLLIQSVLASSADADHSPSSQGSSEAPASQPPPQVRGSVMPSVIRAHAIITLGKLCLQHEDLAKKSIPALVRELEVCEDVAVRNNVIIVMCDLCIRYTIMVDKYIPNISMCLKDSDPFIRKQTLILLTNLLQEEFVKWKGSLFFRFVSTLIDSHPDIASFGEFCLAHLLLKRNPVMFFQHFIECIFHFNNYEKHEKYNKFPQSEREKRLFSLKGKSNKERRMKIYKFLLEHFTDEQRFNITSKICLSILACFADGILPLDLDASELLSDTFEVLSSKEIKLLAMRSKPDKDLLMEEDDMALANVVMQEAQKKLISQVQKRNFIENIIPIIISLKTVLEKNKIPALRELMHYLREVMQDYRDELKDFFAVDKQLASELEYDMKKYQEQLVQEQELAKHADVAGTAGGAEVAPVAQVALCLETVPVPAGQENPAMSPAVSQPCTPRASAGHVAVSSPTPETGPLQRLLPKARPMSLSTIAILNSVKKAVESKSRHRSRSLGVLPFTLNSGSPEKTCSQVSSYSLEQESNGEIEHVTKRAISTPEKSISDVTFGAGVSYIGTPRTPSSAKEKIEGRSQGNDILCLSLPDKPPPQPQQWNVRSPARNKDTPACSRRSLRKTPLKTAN
# UniProt Q9NQR4, sequence (Q9NQR4 whole entry, looked up): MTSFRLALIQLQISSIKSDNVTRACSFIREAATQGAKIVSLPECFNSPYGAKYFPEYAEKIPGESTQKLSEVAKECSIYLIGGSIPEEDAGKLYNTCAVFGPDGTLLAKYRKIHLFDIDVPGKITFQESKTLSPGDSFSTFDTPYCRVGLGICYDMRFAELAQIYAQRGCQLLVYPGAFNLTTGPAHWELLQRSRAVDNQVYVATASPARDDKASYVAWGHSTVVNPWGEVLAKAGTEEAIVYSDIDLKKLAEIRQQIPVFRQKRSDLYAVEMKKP
# UniProt Q9ULX3, sequence (Q9ULX3 whole entry, looked up): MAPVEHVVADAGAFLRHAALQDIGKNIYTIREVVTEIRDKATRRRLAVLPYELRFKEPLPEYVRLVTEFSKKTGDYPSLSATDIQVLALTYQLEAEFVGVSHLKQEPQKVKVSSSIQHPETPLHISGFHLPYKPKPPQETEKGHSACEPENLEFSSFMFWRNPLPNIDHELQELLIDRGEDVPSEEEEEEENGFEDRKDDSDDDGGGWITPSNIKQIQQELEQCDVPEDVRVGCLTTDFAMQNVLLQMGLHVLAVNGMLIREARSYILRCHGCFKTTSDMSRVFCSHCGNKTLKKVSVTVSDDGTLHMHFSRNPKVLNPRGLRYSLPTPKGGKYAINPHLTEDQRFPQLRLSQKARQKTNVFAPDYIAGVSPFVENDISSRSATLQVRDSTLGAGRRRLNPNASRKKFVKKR
Target,log2 fold change (alvocidib),log2 fold change (Tubastatin A),log2 fold change [1],log2 fold change (defactinib),log2 fold change [2],log2 fold change (encorafenib),log2 fold change [3],log2 fold change (alisertib),log2 fold change [4],log2 fold change (gefitinib)
MYCBP2 (UniProt O75592),-0.046,-0.098,0.024,0.019,0.003,0.055,-0.015,0.007,0.032,-0.004
NARS2 (UniProt Q96I59),0.013,-0.157,-0.046,0.014,-0.04,-0.01,0.039,-0.006,-0.01,-0.016
NUDT4 (UniProt Q9NZJ9),-0.001,-0.149,0.063,0.153,-0.066,0.051,-0.17,-0.036,0.001,-0.052
ORC2 (UniProt Q13416),0.034,-0.161,0.038,0.034,-0.008,0.018,0.094,0.012,-0.002,-0.011
NOC2L (UniProt Q9Y3T9),-0.009,-0.066,0.043,0.121,0.257 (active),0.048,-0.02,0.01,0.06,-0.03
NOA1 (UniProt Q8NC60),-0.016,-0.11,0.063,-0.076,0.063,-0.049,-0.023,0.039,0.023,-0.042
NR3C1 isoform 3 (UniProt P04150),-0.004,-0.088,0.048,0.021,-0.093,0.05,0.029,0.045,-0.001,0.013
NFKBIE (UniProt O00221),-0.068,0.029,0.055,0.054,0.013,0.038,-0.14,0.047,-0.03,0.014
ORC5 (UniProt O43913),0.001,-0.163,0.001,0.062,-0.008,0.049,0.165,-0.004,0.006,-0.011
NAA30 (UniProt Q147X3),-0.03,0.051,-0.023,0.002,0.023,-0.032,0.008,0.039,-0.066,0.015
MRPS12 (UniProt O15235),-0.015,0.026,-0.021,0.015,0.067,0.011,-0.168,-0.027,-0.053,-0.032
NQO1 (UniProt P15559),0.007,-0.079,0.068,0.003,-0.111,0.043,0.159,-0.001,-0.042,0.009
NUP205 (UniProt Q92621),-0.02,-0.078,0.012,0.015,-0.003,0.016,-0.081,0.008,0,-0.018
PBK (UniProt Q96KB5),0.013,-0.041,-0.001,-0.004,-0.015,-0.011,0.099,-0.013,-0.003,-0.023
MXRA7 (UniProt P84157),-0.002,-0.056,-0.052,-0.239,0.131,0.051,-0.028,-0.19,-0.009,0.177
PANK4 (UniProt Q9NVE7),-0.009,-0.117,0.018,0.01,0.019,-0.011,0.498 (active),-0.028,0.013,-0.017
MRPS18A isoform 2 (UniProt Q9NVS2),0.18,-0.047,-0.156,-0.024,0.106,0.029,-0.037,0.041,-0.017,0.008
OCRL (UniProt Q01968),-0.002,-0.105,0.074,0.123,-0.051,0.045,-0.006,0.016,-0.082,0.049
NNT (UniProt Q13423),0.006,0.035,0.021,-0.005,-0.04,-0.018,-0.017,-0.001,0.021,0.012
NOB1 (UniProt Q9ULX3),0.077,-0.129,-0.005,0,-0.011,0.036,0.037,0.047,-0.031,-0.022
MYCBP (UniProt Q99417),-0.244,0.045,-0.02,0.022,-0.031,0.005,-0.069,0.022,-0.001,-0.029
N4BP2 (UniProt Q86UW6),0.063,-0.17,0.052,0.021,-0.004,0.06,0.003,0.016,0,-0.005
NUB1 (UniProt Q9Y5A7),0.033,-0.095,0.037,-0.007,0.014,0.022,0.038,-0.012,-0.004,-0.049
NIT2 (UniProt Q9NQR4),0.046,0.047,-0.003,-0.05,0.013,-0.032,0.082,0.012,0.019,-0.017
NUCB2 (UniProt P80303),0.061,0.036,0.007,-0.039,0.005,0.001,-0.027,0.003,0.014,0.004
NAT1 (UniProt P18440),0.038,-0.087,-0.025,0.05,-0.046,-0.02,0.006,0.035,0.039,0.031
MTOR (UniProt P42345),-0.054,-0.118,-0.038,0.01,-0.025,0.016,0.014,0.006,0,-0.039
NCAPD3 (UniProt P42695),-0.006,-0.224,0.017,0.017,0.013,0.037,-0.018,-0.017,0,-0.002
NAA35 (UniProt Q5VZE5),0.018,-0.056,-0.007,0.034,0,0.01,-0.001,-0.026,-0.006,-0.008
NOSIP (UniProt Q9Y314),-0.02,-0.156,0.018,0.05,0.004,0.014,0.02,-0.016,0.015,-0.049
